From PubChem BioAssay (NCI) come the findings set out here.

About 83,000 compounds went through this panel and 20% of them were active in at least one assay; those are over-represented in the sample as a whole.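 Step 1: grow cells in 96-well plates. Step 2: add test compound at a single concentration. Step 3: incubate 48 h. Step 4: record percent growth.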 Calls of active or inactive are those of the source. Rule for the calls: active = growth percent below 10; inactive = the rest.

The test system of the experiment is HL-60(TB) leukemia. The experiment in a line: NCI-60 one-dose screen, 48 h (100 = growth as untreated, 0 = no growth, -100 = all killed). The conditions noted are these: 10 µM unless noted.
For the compound `CC/C=C\C[C@H](F)C/C=C1/C(=O)C=C[C@@H]1C/C=C\CCCC(=O)O`, the growth was -16.1% (active).

As to `CCN(CC)c1ccc(N=Nc2cc(Cl)ccc2Cl)c(NC(=O)CCC(=O)O)c1`, the growth was 119% (inactive).

For the compound `COc1cc2nc3cc([N+](=O)[O-])ccc3c(NCCNCC(C)(C)O)c2cc1OC`, the growth was -12.8% (active).

As for `CSc1ccc(N=C=C(c2ccccc2)c2ccccc2)cc1`, the growth is 79.8% (inactive).

Turning to `O=C(Nc1ccc(N=Nc2ccccc2)cc1)c1cccc2ccccc12`, the growth is 11.8% (inactive).

In the case of `COc1ccc(N2CCN(S(=O)(=O)c3oc(-c4ccccc4)nc3C#N)CC2)cc1`, the growth was 50.5% (inactive).

Take `O=C(/C=C(\Nc1ccccc1)c1ccccc1)c1cn(-c2ccc([N+](=O)[O-])cc2)nn1`: the growth was 114% (inactive).

`Cc1cccc(NC(=O)Cn2cc(CN3CCN(c4ccnc5cc(Cl)ccc45)CC3)nn2)c1`: the growth is 89.1% (inactive).

Consider `COC(=O)c1c2c(c(C)[n+]([O-])c1C)C(=O)C=C(NCc1cccc(Cl)c1)C2=O`, for which the growth is -31.8% (active).

For `COc1ccc(OC)c2c1[nH]c(=O)c1c3ccccc3cn21`, the growth is -49.3% (active).

On to `Nc1c(Cl)cc([N+](=O)[O-])cc1Br`, for which the growth was 101% (inactive).

Take `C[n+]1c(/C=C/c2c(O)ccc3ccccc23)ccc2ccccc21`: the growth was 17.9% (inactive).

With `CCCCCCCCCCCCCCCCCCOc1ccccc1CC(=O)NCC[N+]1(C)CCCCC1`, the growth is 41.8% (inactive).

Take `C/C=C/C1=CN2C(=O)c3cc(OC4OC(C)C(NC)C(C)(O)C4O)c(C)c(O)c3N=C[C@@H]2C1` (stereo not given in full): the growth was -4.33% (active).

As for `CCCCOc1c(N)cccc1C(=O)OCCN(CC)CC`, the growth is 64.3% (inactive).

For `CCOC(=O)CSc1c(-c2ccccc2)c2cc(Cl)ccc2[nH]c1=O`, the growth was 84.7% (inactive).

On to `C=C1CCC2C(C)(CO)C(O)CCC2(C)C1C/C=C1/C(=O)OCC1O/C=C/c1ccccc1` (stereo not given), for which the growth was 7.31% (active).

On to `Nc1ncn([C@@H]2O[C@H](CO)[C@@H](O)C2(F)F)c(=O)n1`, for which the growth is 25.2% (inactive).

In the case of `O=c1[nH]c(Cl)nc2c1cnn2-c1ccccc1`, the growth is -2.45% (active).

For `Cc1ccc(NC(=O)c2[nH]c(SCCN(C)C)nc2-c2ccc(F)cc2)cc1C#Cc1cnc2cccnn12`, the growth was -54.9% (active).

For `CCCN(CCC)CN(CCC)CCC`, the growth was 93.5% (inactive).

Consider `CSc1ncccc1C(=O)OCC(=O)Nc1oc(C)c2c(C)n[nH]c(=O)c12`, for which the growth is 98.2% (inactive).

For the compound `C=CCNC(=O)Cc1c(-c2ccc(OC)cc2)oc2c(OC)c3c(c(OC)c12)OCO3`, the growth was 102% (inactive).

Turning to `Cc1ccc(S(=O)(=O)c2ccccc2)cc1`, the growth was 12.8% (inactive).

`COc1cccc(/C=C/C(=O)Nc2cc(OC)c3c(c2)OCO3)c1`: the growth was 78% (inactive).

Take `CC1(C)OC2OC3C(CN)OC(c4ccccc4)OC3C2O1` (stereo not given): the growth is 49.3% (inactive).

Take `CN1CCN(Cc2ccc(NC(=O)c3cncc(C#Cc4cnc(N)c5ccc(F)cc45)c3)cc2C(F)(F)F)CC1`: the growth is -27% (active).

`Cc1ccc(C(F)(F)F)cc1N1CCN(C(=O)[C@H]2C[C@H]2c2ccc(C(F)(F)F)nc2)CC1`: the growth was 81.8% (inactive).

For the compound `CO[C@H]1C[C@@H]2CC[C@@H](C)[C@@](O)(O2)C(=O)C(=O)N2CCCC[C@H]2C(=O)O[C@H]([C@H](C)C[C@@H]2CC[C@@H](OP(C)(C)=O)[C@H](OC)C2)CC(=O)[C@H](C)/C=C(\C)[C@@H](O)[C@@H](OC)C(=O)[C@H](C)C[C@H](C)\C=C/C=C/C=C/1C`, the growth was 76.4% (inactive).

Regarding `CC(=O)n1nc(C(=O)OC(C)(C)c2ccccc2)c2ccccc21`, the growth is 97.5% (inactive).

For `c1ccc(-c2n(Cc3ccc4ccccc4n3)cc[n+]2Cc2ccc3ccccc3c2)cc1`, the growth is -54.3% (active).

Take `NC(=S)N/N=C/c1cc(-c2cccc(N)c2)ccn1`: the growth was -12% (active).

For `COc1cc(-c2cc(C(=O)N3CCN(C(=O)c4ccccc4NCc4ccco4)CC3)nc3cc(-c4ccccc4)nn23)cc(OC)c1OC`, the growth was 11.6% (inactive).

Take `CC(=O)Nc1cccc(C2=CC(c3ccc(C)cc3)n3ncnc3N2)c1` (stereo not given): the growth is 89.9% (inactive).

For the compound `O=c1c(-c2nc3ccccc3[nH]2)cc2ccccc2n1Cc1cn(Cc2ccc(N3CCOCC3)cc2)nn1`, the growth was 104% (inactive).

Regarding `Cc1ccc(OCCOCCOCCOCCOc2ccc(C)n(O)c2=S)c(=S)n1O`, the growth was -7.44% (active).

Consider `ClCC1(Cn2cnc3c(Cl)nc(Cl)nc32)COC1`, for which the growth is 91.6% (inactive).

Take `CC[C@]1(O)CC2CN(CCc3c([nH]c4ccccc34)[C@@](C(=O)OC)(c3cc4c(cc3OC)N(C=O)[C@H]3[C@@](O)(C(=O)OC)[C@H](OC(C)=O)[C@]5(CC)C=CCN6CC[C@]43[C@@H]65)C2)C1` (stereo not given in full): the growth is 7.11% (active).

Regarding `COc1ccc2c(c1)Oc1nc(N)c(C#N)c(N)c1C2Sc1ccc(O)cc1` (stereo not given), the growth is 9.8% (active).

For `COc1ccc(/C=C2\CCCC3=C2NC(C)=NC3c2ccc(OC)c(OC)c2)cc1OC` (stereo not given), the growth was -6.62% (active).
